# Hit rate of the full screen: of about 48,000 compounds, about 13,000 (27%) showed an effect of 50% or more. The list shows a part of the results.
# Tested on: Wolbachia pipientis
# Test: Anti-Wolbachia Cell-Based Screen
# Type: functional
# Parameters: scale not given: in the data most compounds retested in dose-response had high values
# Conditions: 5 µM
row,Structure (SMILES),Percent Effect
1,O=C(NCc1ccccn1)c1cc2n(n1)CCNC2,99.68%
2,CC(C)C1CN(c2ncc(F)cn2)CCC(=O)N1Cc1ccc(F)cc1 (configuration not stated),23.16%
3,COCCC1COC2(CCN(C(=O)C3CCCCC3)CC2)C1 (configuration not stated),-0.113%
4,Cc1cccc(C(=O)N2CCCC(c3nccn3Cc3cscn3)C2)n1 (configuration not stated),13.18%
5,CCn1c(CN2CCN(CC(N)=O)CC2)nc2c(F)cccc21,-7.265%
6,CN(Cc1cc(C(C)(C)C)n[nH]1)Cc1c[nH]nc1-c1ccc(F)cc1,-14.5%
7,COCc1ccc(C(=O)N2CCC(c3nccn3CC3CC3)CC2)o1,-37.93%
8,O=c1[nH]nc(SCC2CCCCO2)n1C1CC1 (configuration not stated),3.518%
9,O=C(O)C(F)(F)F.O=C(O)C(F)(F)F.O=C(c1ccncc1)N1CC2(CCNCC2)c2cc(Cl)ccc21,113.8%
10,O=C(Nc1ccccc1C(=O)NCCCN1CCOCC1)c1ccco1,10.69%
11,Cl.Cl.Clc1cccc(C[C@@H]2NCCC[C@@H]2Nc2cccc(Cl)c2)c1,33.15%
12,COc1nccnc1N1CCC2(CCCN(C(C)C)C2=O)C1 (configuration not stated),-3.964%
13,CCCC(C)NCc1cnc(-c2cccc(C)c2)nc1 (configuration not stated),4.812%
14,COCc1ncc(-c2nccn2CCn2cnnc2)cn1,95.42%
15,COc1c(C2CCCN2c2ncnc3ccsc23)c(C)nn1C (configuration not stated),5.005%
16,CCC(CC)c1cc(C(=O)N2CCN(CC(N)=O)CC2)on1,14.59%
17,Cc1ccc(-n2nnnc2C2(NCc3ccco3)CCCC2)cc1,2.087%
18,CCN(c1ccc(C(=O)NCc2cc[nH]n2)cc1)C(C)C,-0.1162%
19,CC(CNC(=O)c1ccc(C#N)cc1)N1CCc2ccccc21 (configuration not stated),-4.664%
20,N#Cc1ccc(NCC(=O)Nc2ncn(Cc3cccnc3)n2)cc1,2.258%
21,Fc1cccc(CN2CCC(c3n[nH]c4ncccc34)CC2)c1F,-6.364%
22,CS(=O)(=O)NCCCNC(=O)c1cccnc1O,-1.609%
23,COCCN1CCOCC2(CCN(c3cnccn3)CC2)C1.O=C(O)C(F)(F)F,-15.76%
24,O=C(O)C(c1ccc2c(c1)OCCO2)N1CCCCCC1 (configuration not stated),-0.2284%
25,CCC(C)n1cnc(S(=O)(=O)N(Cc2cccnc2)C(C)C)c1 (configuration not stated),3.048%
26,CN(C)C(=O)CN1C[C@@H]2CC[C@H](C1)N(Cc1ccc3nsnc3c1)C2,10.45%

row,Structure (SMILES),Percent Effect
1,Cc1cc(N(Cc2cccs2)C2CC2)n2nc(C(F)(F)F)nc2n1,103%
2,Cn1nnc2c1C(COCC1CC1)CN(C(=O)CC1=CCCCC1)C2 (configuration not stated),-19.61%
3,CC(C)(O)CCc1ccc(C(=O)N2CCN(CC3CCCC3)CC2)cc1,-6.284%
4,O=S(=O)(NCc1ccccc1Cn1cncn1)N1CCCCCC1,113.8%
5,CC1CN(C(=O)Nc2cc(C(F)(F)F)c[nH]c2=O)CCO1 (configuration not stated),83.43%
6,O=C(c1cccnc1-n1cncn1)N1CCc2ccccc2C1,12.03%
7,Fc1ccc2c(c1)CCC2NCc1ccc(N2CCOCC2)cc1 (configuration not stated),-1.344%
8,CN1CCC(Cc2cc(Nc3ncccn3)ncn2)CC1,-2.002%
9,COc1ccc(C2(NC(=O)CCn3cncn3)CCCCC2)cc1,-6.832%
10,Cc1cncc(C2CCN(C(=O)c3ccc(-n4cccn4)nc3)CC2)n1,157.3%
11,CN(CCc1ccncc1)C(=O)c1sccc1OC(F)F,-13.92%
12,CC(=O)N[C@@H]1CN(C(=O)c2cc3sccc3[nH]2)C[C@H]1c1ccc(C)o1,26.08%
13,CCOc1cc(C)nc(N2CCN(Cc3nccn3C)CC2)n1,4.632%
14,Cc1ccc(CCN2CCCC23Cc2ccccc2CNC3=O)cc1 (configuration not stated),109.3%
15,CC(C)(C)OC(=O)N1CSC[C@@H]1C(=O)NCc1ccncc1,-9.296%
16,Cc1cc(=O)n(CCNS(=O)(=O)c2ccccc2)cn1,113.1%
17,Cn1ccc(NC(=O)CN2CCC(Oc3cnccn3)CC2)n1,107.4%
18,CC(=O)N1CCN2C[C@H](CO)[C@@H](c3ccccc3)[C@H]2C1,95.75%
19,COc1cc2c(nn1)CCN(Cc1nc(Cc3ccccc3)no1)C2,-1.36%
20,O=C(c1coc2ccccc12)N1CCCC1,2.375%
21,Cc1ccc(C(NC(=O)CN2CCc3cncnc3C2)C2CC2)cc1 (configuration not stated),0.6852%
22,Cc1ccc2c(c1)C(NCc1nnc3n1CCCCC3)CCCO2 (configuration not stated),-29.11%
23,Cc1ccc(SCCN(C)C(=O)c2cn(CCN)nn2)cc1,1.127%
24,CC(C)N1CCOC(CC(=O)N2CCCN(c3ccc(F)cc3)CC2)C1 (configuration not stated),103.5%
25,Cc1ccc(S(=O)(=O)N2CC(C)Oc3ncccc32)c(C)c1 (configuration not stated),-17.54%
26,CC(C)CCc1noc(CN2CCCC(CNS(N)(=O)=O)C2)n1 (configuration not stated),-3.11%

row,Structure (SMILES),Percent Effect
1,Cc1cc(C(=O)NCCN2CCCCCC2)nn1C(C)(C)C,99.33%
2,Cn1cc(CNC2CCc3ncnn3C2)c(-c2cccnc2)n1 (configuration not stated),-2.662%
3,Cc1c(C2c3nc[nH]c3CCN2CCOCc2ccccc2)cnn1C (configuration not stated),5.205%
4,CCN1CCC(CNC(=O)NCc2cc(-c3ccc(C)cc3)no2)C1 (configuration not stated),6.048%
5,Cc1ccc(C)c(NC(=O)c2n[nH]c(-n3cnnc3)n2)c1,8.614%
6,Cc1[nH]ccc1C(=O)N(C)C1CC(=O)N(Cc2ccccc2)C1=O (configuration not stated),-3.858%
7,Cc1ccc(CN(C(=O)NCCNC(=O)c2cccnc2)C(C)C)o1,-0.6443%
8,CCOC(=O)C1CN(S(C)(=O)=O)Cc2ncn(CC)c21 (configuration not stated),9.527%
9,CNC(=O)[C@H]1C[C@@H]2CN(C(=O)c3cnc(C)cn3)C[C@@H]2N1C,18.09%
10,CCNC(=O)c1ccoc1CN1c2ccccc2CC1C (configuration not stated),-6.269%
11,Cc1ccc(C(=O)N2C[C@H]3CCC[C@@]3(COCc3ccncc3)C2)cn1.O=C(O)C(F)(F)F.O=C(O)C(F)(F)F,-7.119%
12,CC(=O)Nc1nc2c(s1)C1(CCCC1)Nc1ccccc1S2,63.28%
13,c1ccc(-c2nc(CN3CCCC3Cn3cncn3)cs2)cc1 (configuration not stated),-3.695%
14,NC(=O)CN1CCC(NC(=O)c2ccn(-c3cccc(F)c3)n2)CC1,-0.7272%
15,O=C(N[C@@H]1CN(Cc2ccoc2)C[C@@H]2CCCO[C@@H]21)C1CCC1,85.36%
16,CCn1cc(CN2CCCN(C(=O)c3ccoc3)CC2)cn1,93.78%
17,CC(=O)N1CCCC1c1nc(C)cc(-c2ccc(F)cc2)n1 (configuration not stated),79.53%
18,C[C@@H]1CN(C(=O)CCN2CCCC2)CC[C@@]1(O)C1CCOCC1,18.72%
19,C[C@@H]1CN(c2ccc(Cl)cn2)C[C@]1(C)O,110.4%
20,CCc1n[nH]c(C2CN(Cc3nccn3CC)CCO2)n1 (configuration not stated),-1.514%
21,O=C1CC(C(=O)NCc2ccccc2Oc2ccccc2F)CCN1 (configuration not stated),91.68%
22,CNC(=O)NC(=O)CCSc1ccccc1Cl,-6.595%
23,CC(CN1CCOCC1)OC(=O)c1cccc2cn[nH]c12 (configuration not stated),-3.971%
24,Cc1cnc(C(=O)N2C[C@@H]3[C@@H](C2)OCC(=O)N3CC2CCCC2)cn1,9.694%
25,COc1cc2cc3c(nc2cc1OC)OCCN(CC1CC1)C3,154.4%
26,Cc1ccccc1OCCC(=O)N(C)Cc1c(C)noc1C,-17.09%

row,Structure (SMILES),Percent Effect
1,Cc1nn(C)cc1C(=O)N1CCCC(c2nccn2Cc2cscn2)C1 (configuration not stated),27.14%
2,O=C(Cc1cccs1)N1Cc2nc(COCC3CC3)oc2C1,106.2%
3,CC(=O)NCCc1ncnn1-c1ccc(F)c(Cl)c1,-4.574%
4,CNC(=O)[C@H]1CC[C@@H]2[C@@H](CCN2CCOCc2ccccc2)O1.O=C(O)C(F)(F)F,2.484%
5,CC(C)NC(=O)N1CCC2(CC(C(=O)NCc3cccnc3)=NO2)C1 (configuration not stated),-3.064%
6,Cc1nc(CN2CCCC(Nc3ncnc4ccsc34)C2)no1 (configuration not stated),36.74%
7,CN1CCCn2c(nc(CNC(=O)c3ccsc3)cc2=O)C1.O=C(O)C(F)(F)F,-36.6%
8,Cc1cc(C)nc(C2CCN(c3ccncn3)C2)n1 (configuration not stated),136%
9,Cc1nccc(N2CCN(C3CCOCC3)CC(C(=O)N(C)C)C2)n1 (configuration not stated),164.8%
10,CC(C)C(=O)N1CCCC(c2cncc(Oc3cccnc3)n2)C1 (configuration not stated),130.5%
11,Clc1cccc(CNC2CCN(CCc3ccncc3)CC2)c1,-6.723%
12,COc1cnc(N2C[C@H](CO)C[C@H](CN3CCOCC3)C2)nc1,-6.58%
13,O=S(=O)(N1CCOCC1)N1CCOC(CCc2ccccc2)C1 (configuration not stated),-18.19%
14,FC(F)(F)c1ccc2nc([C@H]3CCN(C4CCCCC4)C3)[nH]c2c1,3.029%
15,CC(C)N1CCC(CNC(=O)CCc2cc(F)ccc2F)C1 (configuration not stated),16.43%
16,COc1ccccc1C(C)N1CCN(S(=O)(=O)N(C)C)CC1 (configuration not stated),-4.471%
17,Cc1ccc(-c2cn[nH]c2C2CCCN(c3nccc(N)n3)C2)cc1 (configuration not stated),6.644%
18,COc1ccc(F)c(CN2CCCC(O)(CNCc3ccoc3)C2=O)c1 (configuration not stated),4.177%
19,CN(CC(C)(C)C)c1ccc(C(=O)NCCCc2ccccn2)cn1,-1.973%
20,Cl.Fc1ccccc1CNc1ccnc(C2CCNCC2)c1,96.16%
21,CC(C)c1cc(C(=O)N2CCN(c3ncc4c(n3)CCOC4)CC2)on1,106.5%
22,O=C(O)C(F)(F)F.O=C(c1ccc2[nH]ccc2c1)N1Cc2nc(CN3CCCCC3)oc2C1,-9.773%
23,O=C(O)c1ccccc1-c1c(-c2ccccc2)ncn1C[C@H]1CCCN1,-12.22%
24,CN(C1CCCCC1)S(=O)(=O)N1CCN(Cc2ccco2)CC1,20.54%

# Reference: ChEMBL document CHEMBL3988442, “University of Dundee, Small-Polar-MMV Screening Library” (2021)
